A selection: hits, their analogues and other compounds. The true share with any hit is near 3.3%.
PLK1 inh – PLK1 (human) kinase inhibition. P53350. recombinant PLK1 kinase, TR-FRET peptide phosphorylation. inhibition, % at 10 µM. 97,000 tested, 0.53% active. AID 619;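 active = inhibition of 50% or more in the single-concentration screen; inactive = inhibition below 50%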;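 note: 0% = DMSO max control and 100% = H-89 dihydrochloride min control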
ERa coact inh – blocks coactivator binding to human estrogen receptor alpha; P03372; TR-FRET ER-alpha LBD / SRC-1 peptide, estradiol-bound; inhibition, % at 25.6 µM; 86,000 tested, 1.7% active; AID 629; in the data active = inhibition above about 50%;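 note: 0% = receptor plus peptide control and 100% = peptide only without receptor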
ERb coact inh – ER-beta (human) coactivator binding inhibition; TR-FRET ER-beta LBD / SRC1-Cy5 peptide binding; receptor agonist-loaded with 1 µM estradiol; Q92731; 86,000 tested, 1.3% active; inhibition, % at 25.6 µM;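 active = compounds whose percent inhibition of the receptor-coactivator binding signal exceeds about 50% in the single-dose screen, limit read from the data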;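 note: 0% = receptor plus peptide wells without compound and 100% = peptide-only wells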
Plk1 PBD FP – inhibitors of human Plk1 polo box domain binding | P53350 | Plk1 PBD phosphopeptide binding, fluorescence polarization | inhibition, %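 (tested at about 20 µM)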 | 97,000 tested, 0.13% active; in the data active = inhibition above about 34%, passing the limit was not always enough
ERa SRC1 pot – enhances coactivator binding to human estrogen receptor alpha; P03372; TR-FRET ERalpha-LBD/SRC-Cy5 coactivator binding, 2 h; 100 = basal binding, no effect; coactivator binding (% of control), % at 25.6 µM; 86,000 tested, 1.3% active; AID 639; in the data active = activity above about 200%;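 note: binding measured in presence of low estradiol as agonist stimulus; 0% = peptide alone without receptor and 100% = receptor with peptide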
Smad3 inh – blocks human Smad3 binding to FoxH1 peptide | TR-FRET Smad3/Dy647-FoxH1 peptide binding, europium anti-His | inhibition, % at 25 µM | P84022 | 88,000 tested, 0.29% active;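 active = compounds that reduce the energy-transfer binding signal between the protein and its labelled peptide by more than half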;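 note: 0% = Smad3 plus labelled peptide maximal FRET and 100% = peptide-only background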
Target sequence (P84022 whole entry, looked up): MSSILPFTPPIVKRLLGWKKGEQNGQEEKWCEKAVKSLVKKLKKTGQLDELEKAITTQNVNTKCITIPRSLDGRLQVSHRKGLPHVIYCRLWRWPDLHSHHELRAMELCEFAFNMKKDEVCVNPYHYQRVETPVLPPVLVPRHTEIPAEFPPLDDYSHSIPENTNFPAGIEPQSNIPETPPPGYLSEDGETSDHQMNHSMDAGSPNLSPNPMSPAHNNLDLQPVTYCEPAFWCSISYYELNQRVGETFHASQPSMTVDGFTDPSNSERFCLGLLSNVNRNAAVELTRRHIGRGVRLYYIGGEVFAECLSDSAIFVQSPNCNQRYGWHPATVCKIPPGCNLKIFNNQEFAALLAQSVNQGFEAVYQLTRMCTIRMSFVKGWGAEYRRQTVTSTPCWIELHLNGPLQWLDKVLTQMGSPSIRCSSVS
Starred values were filed as active, the others as inactive; . = not tested or not shown; [ ] = remark or other dose.

SMILES | PLK1 inh | ERa coact inh | ERb coact inh | Plk1 PBD FP | ERa SRC1 pot | Smad3 inh
O=C(Nc1ccc2c(c1)oc1ccccc12)c1ccc2c(c1)OCO2 | -10 | 7 | 0 | 10 | 152 | -2
CCC(C)C(NC(=O)c1ccccc1NC(=O)c1ccc(OC)cc1)C(=O)NCc1ccco1 (stereo not given) | -11 | 67*[fluorescence artefact?] | 40 | 20 | 65 | 5
COc1ccc(-c2nnc3n2N=C(c2cccc(Br)c2)CS3)cc1OC | . | 39 | 49 | . | 233* | 20
O=C1COC(c2ccccc2O)=NN1CCCN1CCCC1 | . | . | . | . | . | 12
CN(C)S(=O)(=O)Nc1ccccc1C(N)=O | -14 | 0 | 0 | 15 | 101 | -11
CCC(=O)Nc1nonc1-c1nc2ccccc2n1Cc1cccc2ccccc12 | -15 | 19 | 21 | -4 | 204*[fluorescence artefact?] | 1
O=c1[nH]c2cc3c(cc2cc1C(c1nnnn1C1CCCC1)N1CCCc2ccccc21)OCCO3 (stereo not given) | . | 6 | 2 | . | 114 | 5
CCC(=O)Nc1ccc(C(=O)Cn2nc(C(=O)O)c3ccccc3c2=O)cc1 | . | 77*[fluorescence artefact?] | 61* | . | 51 | -3
Clc1ccc(-c2nn3c(-c4ccccc4)nnc3s2)cc1 | . | 40 | 38 | . | 130 | -8
O=C(COc1ccc2c(c1)OCO2)Nc1ccc2c(c1)oc1ccccc12 | -14 | 51*[fluorescence artefact?] | 25 | 5 | 50 | -2
NCCCc1ccc2oc3ccccc3c2c1 | . | . | . | . | . | -3
CCOc1ccc(C(C)=O)cc1Cn1nc(C(=O)O)c2ccccc2c1=O | -10 | 18 | 31 | 7 | 252* | 0
COc1ccc2nc3cc(Cl)ccc3c(Nc3ccc(O)c(CN4CCN(C)CC4)c3)c2c1 | . | . | . | . | . | 30
CCOc1ccc2nc(SCC(=O)NC(=O)NCc3ccco3)[nH]c2c1 | 5 | 38 | 56*[fluorescence artefact?] | -20 | 74 | -22
O=C(c1ccc(NC2=NC3CS(=O)(=O)CC3S2)cc1)N1CCN(Cc2ccccc2)CC1 (stereo not given) | -5 | 93*[fluorescence artefact?] | -5 | -4 | 103 | -7
O=C1c2ccccc2C(=O)N1CCCN1CCN(CCCN2C(=O)c3ccccc3C2=O)CC1 | -11 | 5 | 25 | 14 | 108 | -12
Cc1ccc(S(=O)(=O)c2c(N)n(/N=C/c3ccco3)c3nc4ccccc4nc23)cc1 | 5 | 0 | 24 | -34 | 112 | -10
O=C(Nc1ccccc1-c1nc2ccccc2o1)c1ccc2c(c1)OCCO2 | -103 | 50 | 28 | -4 | 217*[fluorescence artefact?] | -2
O=c1oc2c3c4c(cc2cc1-c1nc2ccccc2[nH]1)CCCN4CCC3 | . | 94*[fluorescence artefact?] | 58*[fluorescence artefact?] | . | 10 | 39
CCOC(=O)c1cccc(NC(=O)c2ccco2)c1 | . | -7 | -1 | . | 105 | 7
Cc1cc(SCC(=O)Nc2ccccc2)nc(C)n1 | -5 | 72*[fluorescence artefact?] | -2 | -19 | 112 | 25
COc1ccc(C(=O)Nc2ccc3c(c2)Cc2ccccc2-3)cc1 | -8 | . | . | 13 | . | .
COc1cc2[nH]c(=O)n(CCC(=O)N3CCN(c4cc(Cl)ccc4C)CC3)c(=O)c2cc1OC | -10 | 88*[fluorescence artefact?] | 43 | -11 | 40 | -11
COc1ccc(OC)c(-n2c(SC)nnc2-c2c[nH]c3ccccc23)c1 | 68* | 0 | -12 | 24 | 110 | 11
O=C(CSc1nnnn1-c1ccccc1)Nc1nsc(-c2ccc(Cl)cc2)n1 | . | 73* | 39 | . | 141 | -29
SMILES | PLK1 inh | ERa coact inh | ERb coact inh | Plk1 PBD FP | ERa SRC1 pot | Smad3 inh
O=C1C(Cl)=C(Sc2nnc3c4ccccc4c4ccccc4c3n2)C(=O)c2ccccc21 | . | . | . | . | . | 5
CCN1C(=O)CC(N2CCN(c3ccc(C(=O)c4ccccc4)cc3)CC2)C1=O (stereo not given) | -13 | 8 | 1 | -1 | 100 | -8
CCCNC(=O)c1ccc(-c2nc3ccccc3s2)s1 | -10 | 54* | 62* | 5 | 73 | 5
COc1cc(N2CCCC2)c(OC)cc1/C=c1/sc2nc3ccccc3n2c1=O | -40 | 97*[fluorescence artefact?] | 74*[fluorescence artefact?] | -262 | 19 | 0
C=CCSC1=N/C(=C\c2sccc2C)C(=O)S1 | -13 | . | . | 8 | . | .
COc1c(C)cccc1C(=O)NC(=S)Nc1ccc2c(c1)Cc1ccccc1-2 | -17 | -1 | 6 | 4 | 245*[fluorescence artefact?] | 2
COc1ccc(-c2nc3cc(NC(=O)Cc4ccc(OC)c(OC)c4)ccc3o2)cc1 | 1 | 27 | 16 | -56 | 273*[fluorescence artefact?] | 8
COc1ccc(-c2nn3c(-c4ccncc4)nnc3s2)cc1OC | -5 | -5 | 4 | -6 | 127 | -3
CCNc1nnc(-c2ccccc2OC)s1 | -7 | 6 | 73*[fluorescence artefact?] | -7 | 73 | -10
CCOC(=O)c1cn2c3c(c(F)c(F)c(F)c3c1=O)SC(N1CCCC1)=N2 | . | 14 | -15 | . | 268*[fluorescence artefact?] | 4
O=C(c1ccccc1)c1ccc(OCC(O)CN2CCN(Cc3ccccc3)CC2)cc1 (stereo not given) | -8 | 8 | -2 | 4 | 80 | 8
CC(=O)NCCOC(=O)Nc1ccncc1 | -5 | 55* | 2 | 8 | 78 | 1
COc1ccc2nc(NC(=O)C3COc4ccccc4O3)sc2c1 (stereo not given) | -19 | 2 | 6 | 32 | 103 | -12
O=C(O)[C@@H](O)[C@@H](O)[C@@H](O)[C@@H](O)c1nc2ccccc2s1 | . | . | . | . | . | 28
CC(=O)C1=C(C)Nc2ncnn2C1c1cccc(OCc2ccccc2)c1 (stereo not given) | 51* | -4 | -9 | -8 | 104 | 12
CCCn1c(=O)c2ccccc2n2c(SCc3cc(=O)n4ccsc4n3)nnc12 | -6 | 50* | 31 | 17 | 89 | -10
COc1ccccc1NC(=O)Cn1cnc2c1c(=O)n(C)c(=O)n2C | 3 | 4 | 5 | 11 | 112 | -1
CCn1c(=O)c(=O)[nH]c2cc(C(=O)N3CCN(c4ccccc4F)CC3)ccc21 | -7 | -7 | 9 | -3 | 112 | 3
COc1cccc(C(=O)CSc2nnc(CNS(C)(=O)=O)n2-c2ccc(C)cc2)c1 | -7 | -1 | 9 | 6 | 89 | -2
CCOc1ccccc1N1CSC2=C(C#N)C(c3c(OC)ccc4ccccc34)CC(=O)N2C1 (stereo not given) | -14 | -2 | 17 | -17 | 376* | 36
CCN(Cc1cc(Cl)cc(C)c1O)Cc1c(O)ccc2ccccc12 | . | . | . | . | . | 7
O[C@@H](c1cc(C(F)(F)F)nc2c(Cl)cc(Cl)cc12)[C@@H]1CCCCN1 | . | . | . | . | . | 12
C=CCn1c(SCC(=O)Nc2ccc(C(=O)OC(C)C)cc2)nnc1-c1cccs1 | . | -68 | -18 | . | 825*[fluorescence artefact?] | -5
O=c1[nH]c2cc3c(cc2cc1C(c1nnnn1Cc1ccccc1)N1CCN2CCCC2C1)OCCO3 (stereo not given) | 2 | 72*[fluorescence artefact?] | 44 | -17 | 129 | -6
CC(C)c1ccc(Oc2cccc(C(=O)/C(C#N)=C/N(C)C)c2)cc1 | -13 | 17 | -9 | 1 | 77 | 6
CC(=O)NC(C)C(=O)OCC(=O)Nc1ccc(Br)cc1 (stereo not given) | -7 | 78* | 36 | 0 | 109 | -11
[N-]=[N+]=NC[C@@H]1O[C@H](n2cnc3c(N)ncnc32)[C@@H]2O[C@@H]21 | . | . | . | . | . | 3
NC(=O)[C@@H]1CCCNC1 | . | . | . | . | . | -3
O=C(COC(=O)c1cccnc1SCC(=O)NCc1ccccc1)NCc1ccccc1 | -7 | 3 | 11 | -19 | 252*[fluorescence artefact?] | -54

Assay outcomes as filed in PubChem BioAssay.
